Source: PubChem BioAssay (Tox21)
Values joined by “and” are separate entries in the source; they are usually repeats but may differ in a detail not shown here. Equal values may be shown once. Values without a mark were called inactive. Results filed as inconclusive are left out. A call without a number means that no potency is given here. Active and inactive are the calls of the source. Unless noted, calls follow the shape of the dose curve; as a rule, active = well fitted curve in the direction sought with a large enough effect in the repeat runs; inconclusive = weak or mixed curves; inactive = no such curve, though single readings can be large; an effect the other way counts as inactive or inconclusive.

Key:
[1] = biological target: Luciferin 4-monooxygenase (Photinus pyralis) (UniProt P08659); assay: qHTS assay to identify small molecule inhibitors of firefly luciferase (AID 1224835); also: nearly all actives have a fitted effect of over 25% in size; also: potency is read from the fitted curve at half-maximal effect
Chain of Luciferin 4-monooxygenase (Photinus pyralis) (P08659 whole entry, looked up): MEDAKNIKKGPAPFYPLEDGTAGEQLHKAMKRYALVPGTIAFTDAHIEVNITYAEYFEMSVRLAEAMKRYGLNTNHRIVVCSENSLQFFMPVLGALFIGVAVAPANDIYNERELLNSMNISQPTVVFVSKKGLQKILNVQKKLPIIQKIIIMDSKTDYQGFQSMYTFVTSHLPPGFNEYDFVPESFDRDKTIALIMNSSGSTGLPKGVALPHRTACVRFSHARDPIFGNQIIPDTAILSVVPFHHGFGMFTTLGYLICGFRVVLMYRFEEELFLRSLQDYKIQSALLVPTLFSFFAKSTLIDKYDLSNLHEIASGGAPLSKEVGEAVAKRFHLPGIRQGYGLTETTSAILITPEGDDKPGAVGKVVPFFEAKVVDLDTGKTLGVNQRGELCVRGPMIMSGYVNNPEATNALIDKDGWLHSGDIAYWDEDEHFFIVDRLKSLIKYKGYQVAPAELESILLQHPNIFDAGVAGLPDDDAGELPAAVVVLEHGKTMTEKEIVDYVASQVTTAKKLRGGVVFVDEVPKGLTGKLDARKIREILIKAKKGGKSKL
Method in brief: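 Inhibition of purified Photinus luciferase is measured by luminescence. Substrate levels (D-luciferin, ATP) sit at their KM values. Each compound is tested in a concentration series.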

[2] = qHTS assay to identify small molecule agonists of the constitutive androstane receptor (CAR) signaling pathway - cell viability counter screen (AID 1224836); also: nearly all actives have a fitted effect of over 45% in size
Method in brief: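 23 h treatment, 37 C, 5% CO2. Cell line: HepG2 stably expressing hCAR with a CYP2B6-2.2kb construct. Co-treatment: PK11195, 0.75 uM final. Read-out: CellTiter-Fluor fluorescence intensity.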

[3] = qHTS assay to identify small molecule antagonists of the constitutive androstane receptor (CAR) signaling pathway - cell viability counter screen (AID 1224837); also: nearly all actives have a fitted effect of over 45% in size
Method in brief: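 HepG2 cells stably expressing hCAR and a CYP2B6-2.2kb reporter were plated and pre-incubated 4 hr at 37 C/5% CO2, then given compounds at 15 concentrations plus 50 nM CITCO (final). After 23 hr, viability was read by CellTiter-Fluor fluorescence.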

[4] = biological target: Nuclear receptor subfamily 1 group I member 3 (Homo sapiens) (UniProt Q14994); assay: qHTS assay to identify small molecule antagonists of the constitutive androstane receptor (CAR) signaling pathway (AID 1224838); also: nearly all actives have a fitted effect of over 40% in size; also: potency is read from the fitted curve at half-maximal effect
Chain of Nuclear receptor subfamily 1 group I member 3 (Homo sapiens) (Q14994 whole entry, looked up): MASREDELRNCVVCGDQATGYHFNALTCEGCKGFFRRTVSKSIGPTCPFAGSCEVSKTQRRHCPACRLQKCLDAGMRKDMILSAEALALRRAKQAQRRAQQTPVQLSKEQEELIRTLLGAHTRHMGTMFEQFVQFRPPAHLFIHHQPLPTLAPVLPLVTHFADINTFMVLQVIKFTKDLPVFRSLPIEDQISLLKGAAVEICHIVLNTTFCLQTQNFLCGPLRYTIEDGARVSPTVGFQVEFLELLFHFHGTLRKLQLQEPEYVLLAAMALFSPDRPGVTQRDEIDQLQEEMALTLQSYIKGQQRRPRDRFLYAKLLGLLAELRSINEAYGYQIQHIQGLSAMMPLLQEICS
Method in brief: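 HepG2 cells stably co-transfected with hCAR and a CYP2B6-2.2kb luciferase reporter were seeded 4 h before compound addition at 15 concentrations. Cells were stimulated with 50 nM CITCO (final) for 24 h at 37 C; luciferase luminescence was then read.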

[5] = biological target: Nuclear receptor subfamily 1 group I member 3 (Homo sapiens) (UniProt Q14994); assay: qHTS assay to identify small molecule agonists of the constitutive androstane receptor (CAR) signaling pathway (AID 1224839); also: nearly all actives have a fitted effect of over 15% in size; also: potency is read from the fitted curve at half-maximal effect;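 as to activation: HepG2 cells stably carrying human CAR and a CYP2B6 luciferase reporter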
Method in brief: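 Compounds tested at 15 concentrations on HepG2 cells stably harbouring hCAR and CYP2B6-2.2kb reporter constructs, co-treated with PK11195 (0.75 uM final), 24 h at 37 C; luminescent reporter signal quantified.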

[6] = biological target: Thyrotropin receptor (Homo sapiens) (UniProt P16473); assay: qHTS assay to identify small molecule agonists of the thyroid stimulating hormone receptor (TSHR) signaling pathway (AID 1224843; calls by dose curve; also: nearly all actives have a fitted effect of over 45% in size; also: potency is read from the fitted curve at half-maximal effect)
Chain of Thyrotropin receptor (Homo sapiens) (P16473 whole entry, looked up): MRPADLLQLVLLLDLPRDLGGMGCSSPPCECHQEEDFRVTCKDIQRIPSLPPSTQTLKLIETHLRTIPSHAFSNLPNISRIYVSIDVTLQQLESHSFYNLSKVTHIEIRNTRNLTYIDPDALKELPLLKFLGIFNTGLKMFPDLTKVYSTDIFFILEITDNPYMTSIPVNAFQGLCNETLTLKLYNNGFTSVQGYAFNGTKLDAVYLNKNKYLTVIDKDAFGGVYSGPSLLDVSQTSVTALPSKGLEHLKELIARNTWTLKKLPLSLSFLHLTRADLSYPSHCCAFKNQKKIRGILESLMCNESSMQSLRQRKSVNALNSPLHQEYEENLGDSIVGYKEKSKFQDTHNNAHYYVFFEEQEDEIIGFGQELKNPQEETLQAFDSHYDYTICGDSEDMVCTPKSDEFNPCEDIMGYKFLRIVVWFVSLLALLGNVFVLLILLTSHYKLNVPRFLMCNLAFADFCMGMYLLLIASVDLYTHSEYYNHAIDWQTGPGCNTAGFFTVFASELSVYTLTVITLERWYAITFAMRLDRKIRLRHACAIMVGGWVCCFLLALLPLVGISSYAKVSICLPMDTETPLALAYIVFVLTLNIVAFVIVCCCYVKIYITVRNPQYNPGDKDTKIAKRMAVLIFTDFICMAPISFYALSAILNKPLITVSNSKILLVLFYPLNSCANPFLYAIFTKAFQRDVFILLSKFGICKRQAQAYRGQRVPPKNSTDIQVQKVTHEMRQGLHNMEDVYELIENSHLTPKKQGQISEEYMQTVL
Method in brief: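 Screening of the Tox21 10K collection used HEK293 cells engineered with TSHR at 800 cells per well. After a 30-min room-temperature compound exposure, HTRF cAMP reagents were added and fluorescence recorded 1 h later.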

[7] = qHTS assay to identify small molecule agonists of the hypoxia (HIF-1) signaling pathway - cell viability counter screen (AID 1224844; calls by dose curve; also: nearly all actives have a fitted effect of over 50% in size; also: potency is read from the fitted curve at half-maximal effect)
Method in brief: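 HRE-bla ME-180 cells in medium with 0.5% dialyzed FBS were preincubated 5 hrs at 37C, exposed to compounds for 17 hrs, then viability was read as CellTiter-Glo luminescence after 30 min at room temperature, in the reporter wells.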

[8] = qHTS assay to identify small molecule agonists of the hypoxia (HIF-1) signaling pathway (AID 1224846; active = well fitted activation curve with a large enough effect in the signal ratio in the repeat runs, not every such curve was filed as active; the % refers to the signal ratio)
Method in brief: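 HRE-bla ME-180 cells (beta-lactamase reporter under hypoxia response element) were plated at 2,000 cells/well in medium with 0.5% dialyzed FBS, rested 5 hrs, then given compounds in DMSO for 17 hrs at 37C, 5% CO2. Reporter induction was read with CCF4-AM FRET substrate.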

[9] = qHTS assay to identify small molecule agonists of H2AX - cell viability counter screen (AID 1224847; calls by dose curve; also: nearly all actives have a fitted effect of over 30% in size; also: potency is read from the fitted curve at half-maximal effect)
Method in brief: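 Compounds tested at 15 concentrations were incubated 3 hr at 37C with wild-type CHO-K1 cells; cellular ATP-based luminescence (CellTiter-Glo) indicated viability.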

[10] = qHTS RealTime-Glo MT Cell Viability Assay in HepG2 cells - 24 hour (AID 1224867); also: nearly all actives have a fitted effect of over 50% in size; also: potency is read from the fitted curve at half-maximal effect
Method in brief: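 HepG2 cells were seeded at 600 cells/well together with NanoLuc luciferase and a cell-permeant prosubstrate, preincubated 5 h at 37 C/5% CO2, then pin-dosed with compounds in DMSO. Nonlytic luminescence from viable cells was read at each time point.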

[11] = A CellTox Green Cytotoxicity Assay to monitor cytotoxicity in HEK293 cells - 0 hour (AID 1224869); also: nearly all actives have a fitted effect of over 50% in size
Method in brief: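 HEK293 cells premixed with CellTox Green dye were seeded at 600 cells/well and left 5 h at 37 C/5% CO2 before pin transfer of 23 nL compound in DMSO. Fluorescence from dye bound to dead-cell DNA was read during 40 h treatment.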

[12] = qHTS RealTime-Glo MT Cell Viability Assay in HepG2 cells - 40 hour (AID 1224870); also: nearly all actives have a fitted effect of over 50% in size; also: potency is read from the fitted curve at half-maximal effect
Method in brief: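 Real-time viability: cells seeded at 600 per well together with NanoLuc and cell-permeant prosubstrate, compounds added after 5 h incubation. Luminescence tracked at 0, 8, 16, 24, 32 and 40 h of exposure.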

[13] = qHTS assay to identify small molecule agonists of H2AX (AID 1224845; active = well fitted activation curve with a large enough effect in the signal ratio in the repeat runs, not every such curve was filed as active; the % refers to the signal ratio; also: potency is read from the fitted curve at half-maximal effect)
Method in brief: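 Phospho-H2AX Ser139 measured by HTRF (ex 320 nm; em 665 and 620 nm) after 24 hr antibody incubation. Compounds, 15 concentrations, 0.76% DMSO, were applied to CHO-K1 cells for 3hr at 37C before lysis.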

[14] = qHTS assay to identify small molecule agonists of the estrogen related receptor (ERR) signaling pathway from Tox21 library (AID 1224849; calls by dose curve; also: nearly all actives have a fitted effect of over 15% in size); settings: ERR reporter cell line, ONE-Glo luciferase, 18 h; at 92.4 µM (top of the series) unless noted
Method in brief: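 ERR reporter cell line (NTP) seeded, rested 6 h at 37 C/5% CO2, then pinned with Tox21 compounds in DMSO. After 18 h at 37 C, ONE-Glo luciferase luminescence was read following 30 min at room temperature.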

[15] = qHTS RealTime-Glo MT Cell Viability Assay in HEK293 cells - 32 hour (AID 1224868); also: nearly all actives have a fitted effect of over 50% in size; also: potency is read from the fitted curve at half-maximal effect
Method in brief: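 HEK293 cells were seeded at 600 cells/well together with NanoLuc luciferase and cell-permeant prosubstrate, preincubated 5 h at 37 C/5% CO2, then given compound in DMSO by pintool. Luminescence from viable-cell prosubstrate reduction was read repeatedly over 40 h.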

[16] = qHTS assay to identify small molecule antagonists of the estrogen related receptor signaling pathway with the pleiotropic PPARgamma coactivator (PGC) from Tox21 10K library - cell viability counter screen (AID 1224840; active = well fitted cell-killing curve with a large enough effect in the repeat runs, not every such curve was filed as active; also: nearly all actives have a fitted effect of over 40% in size; also: potency is read from the fitted curve at half-maximal effect)
Method in brief: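 PGC/ERR cells were seeded at 2,000 cells/well and left 6 hours at 37 C/5% CO2 before pin-tool addition of compounds in DMSO. After 17.5 hours at 37 C, CellTiter-Fluor was added and fluorescence read 30 minutes later.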

[17] = qHTS assay to identify small molecule agonists of the estrogen related receptor signaling pathway with the pleiotropic PPARgamma coactivator (PGC) from Tox21 10K library (AID 1224842); also: nearly all actives have a fitted effect of over 15% in size
Method in brief: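 Luminescence from One-Glo (30 min, room temperature) measured after PGC/ERR cells had 18 h at 37 C with pinned compound (23 nL in DMSO). Cells had been seeded at 2,000 per well and pre-incubated 6 h.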

[18] = qHTS assay to identify small molecule antagonists of the estrogen related receptor signaling pathway with the pleiotropic PPARgamma coactivator (PGC) from Tox21 10K library (AID 1224841; call rule not given here; also: potency is read from the fitted curve at half-maximal effect)
Method in brief: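 PGC/ERR reporter cells were seeded at 2,000 cells/well and held 6 hours at 37 C/5% CO2 before pin-tool addition of compounds in DMSO. After 18 hours at 37 C, One-Glo was added and luminescence read after 30 minutes at room temperature.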

[19] = qHTS assay to identify small molecule antagonists of the estrogen related receptor (ERR) signaling pathway from Tox21 library (AID 1224848)
Method in brief: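 Antagonist-mode screen of the Tox21 10K library in an NTP-provided ERR reporter cell line; 18 h compound exposure at 37 C, luminescence measured with ONE-Glo.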

| SMILES | Potency [1] | Potency [2] | Potency [3] | Potency [4] | Potency [5] | Potency [6] | Potency [7] | outcome [8] | Potency [9] | Potency [10] | Potency [11] | Potency [12] | Potency [13] | activity change, positive = activation [14] | Potency [15] | Potency [16] | Potency [17] | Potency [18] | Potency [19] |
| --- | --- | --- | --- | --- | --- | --- | --- | --- | --- | --- | --- | --- | --- | --- | --- | --- | --- | --- | --- |
| O=C1C(=O)c2cccc3cccc1c23 | inactive | inactive | inactive | inactive | 61.1 µM (active) | inactive | inactive | inactive | inactive | inactive | inactive | 17.4 µM (active) |  |  |  |  |  |  |  |
| CO/C=C(/C(=O)OC)c1ccccc1COc1cccc(C(F)(F)F)n1 | inactive |  |  | inactive | 3.85 µM (active) |  | inactive | inactive | 17.9 µM (active) | inactive | inactive | inactive | inactive | -45% | 19.5 µM (active) |  |  |  |  |
| CC1CC(CC2CCC(N)C(C)C2)CCC1N (stereo not drawn) | inactive | inactive | inactive |  | inactive | inactive | inactive | inactive | inactive | inactive | inactive | inactive | inactive |  | 55.8 µM (active) |  |  |  |  |
| Oc1ccc(Cl)c(Cl)c1Cl |  | inactive | inactive | inactive |  | inactive |  | inactive |  | inactive | inactive | inactive | inactive |  |  |  |  |  |  |
| O=C(NCc1cccnc1)Nc1ccc([N+](=O)[O-])cc1 | inactive | inactive | inactive |  |  | inactive | inactive | inactive | inactive |  | inactive | inactive | inactive |  | 49 µM (active) |  |  |  |  |
| C=CC[C@]1(O)CC[C@H]2[C@@H]3CCC4=CC(=O)CCC4=C3C=C[C@@]21C |  |  |  |  |  |  |  |  | 39.1 µM (active) |  | inactive |  |  | -61.2% [at 42.5 µM] | 16.9 µM (active) | inactive | inactive |  |  |
| OC(c1ccc(Cl)cc1)(c1ccc(Cl)cc1)c1cccnc1 | inactive | inactive | inactive | inactive |  | 30.6 µM (active) |  |  |  |  | inactive | inactive | inactive | -55.6% |  |  |  | 61.1 µM (active) | 48.6 µM (active) |
| CC(c1ccc(O)cc1)(c1ccc(O)cc1)c1ccc(O)cc1 | inactive | inactive | inactive |  | inactive |  | inactive |  |  | inactive | inactive | inactive |  | -42.4% | 54.9 µM (active) |  | inactive | 54.5 µM (active) | 54.5 µM (active) |
| O=C(Nc1ccccc1)Nc1cnns1 |  |  |  | inactive |  | inactive |  | inactive | inactive | inactive | inactive | inactive | inactive | -23.5% | 27.5 µM (active) |  |  | inactive |  |
| II | 28.3 µM (active) | inactive | inactive | inactive | inactive |  |  |  | 80 µM (active) | 15.5 µM (active) | inactive | 5.49 µM (active) | inactive |  | inactive | inactive |  |  |  |
| CS/C(C)=N/OC(=O)N(C)SN(C)C(=O)O/N=C(\C)SC | 31.7 µM (active) |  |  |  |  |  |  | inactive |  |  | inactive |  | inactive | -68.2% | 49 µM (active) |  |  |  |  |
| O=C(O)C1(c2ccc3c(c2)OC[C@H](Cc2ccc(-c4ccccc4)cc2)[C@H]3O)CCCC1 |  | inactive | inactive |  |  |  |  |  | 101 µM (active) | inactive | inactive | inactive | inactive | -42.3% |  | inactive | inactive |  |  |
| O=C(CBr)c1ccccc1 | inactive | inactive | inactive | inactive |  |  | inactive | inactive | inactive |  | inactive | inactive |  |  | inactive | inactive |  |  |  |
| CC(=O)c1cc2c(cc1C)C(C)(C)C(C)CC2(C)C (stereo not drawn) | inactive |  | inactive |  |  | inactive | 43.6 µM (active) |  | 89.8 µM (active) |  | inactive |  | 101 µM (active) |  | inactive |  |  |  |  |
| C(=NC1CCCCC1)=NC1CCCCC1 | inactive |  |  | 10.9 µM (active) and 21.7 µM (active) | inactive | inactive | inactive |  | 25.5 µM (active) and 14.2 µM (active) | 13.9 µM (active) and 12.3 µM (active) | inactive | 12.4 µM (active) and 12.3 µM (active) | inactive | -50.9% and -60.1% | 22 µM (active) and 21.9 µM (active) | 38.8 µM (active) |  | 13.7 µM (active) | 13.7 µM (active) |
| O=S1OC[C@@H]2[C@H](CO1)[C@]1(Cl)C(Cl)=C(Cl)[C@@]2(Cl)C1(Cl)Cl (stereo partly drawn) |  | inactive | inactive | inactive | 27.3 µM (active) | 10.9 µM (active) | 43.6 µM (active) |  | 20.1 µM (active) |  | inactive |  |  |  |  |  |  |  |  |
